TDP1 cell CPT: qHTS for Inhibitors of human tyrosyl-DNA phosphodiesterase 1 (TDP1): qHTS in cells in presence of CPT; chicken DT40 Tdp1-/-;hTDP1 cells + 20 nM CPT, ATP luminescence, 48 h; Potency, µM (top dose mostly 46.2 µM), without a hit: at the top dose activity change, negative = growth inhibition, most hits filed as inhibitors; AID 686979, 2013; 12% of 420,000 active; further: on the % scale 0 is the no-effect control and ±100 the full control effect; nearly all actives have a fitted effect of over 55% in size
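Chicken DT40 Tdp1-/- cells complemented with human TDP1, 400 cells/well, exposed to compounds plus 20 nM camptothecin for at least 48 h at 37 C; viability read as ATP content by CellTiter-Glo luminescence.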
HepG2 viability: qHTS for Inhibitors of TGF-b: Cytotox Counterscreen. 0.76% of 410,000 active. HepG2 CAGA-GFP viability, ATP luminescence, 18 h. Potency, µM (doses to about 46.1 µM), inactives show at the highest dose activity change, negative = cytotoxicity, most hits filed as cytotoxic
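CellTiter-Glo luminescence gave cytotoxicity after 18 hours at 37 degrees C. The cells were HepG2 CAGA-GFP in 1% FBS DMEM, stimulated with 500 pg/mL TGF-beta after compound addition. %Activity was normalised to no-cell wells (complete cell-killing) and DMSO (no toxicity), and curves were fitted and classified.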
S2 tox: Viability Counterscreen for Primary qHTS for Inhibitors of ATXN expression; AID 651635, 2014; S2 cells (HEK-293 line with an ATXN2-luciferase reporter) viability, CellTiter-Fluor protease fluorescence, 24 h; 0.49% of 400,000 active; Potency, µM (top dose mostly 56.7 µM), most hits filed as cytotoxic; further: nearly all actives have a fitted effect of over 40% in size
TGFb inhibitor: qHTS for Inhibitors of TGF-b; HepG2 CAGA-GFP TGF-b/SMAD3 reporter, GFP fluorescence, 18 h; TGF-beta stimulated, 500 pg/mL final; Potency, µM (top dose mostly 46.1 µM), for inactives: top-dose activity, negative = inhibition, actives largely listed as inhibitors; 1.2% of 410,000 active; AID 588855, 2011; further: on the % scale 0 is the no-effect control and ±100 the full control effect; nearly all actives have a fitted effect of over 65% in size
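Per well, imaged GFP fluorescence of HEPG2 CAGA-GFP cells gives the signal; cells get compound, then TGF-beta (500 pg/mL final), 18 h at 37 degrees C; %Activity versus -TGF-beta and +DMSO controls.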
DT40 TDP1 no CPT: qHTS for Inhibitors of human tyrosyl-DNA phosphodiesterase 1 (TDP1): qHTS in cells in absence of CPT | DT40 Tdp1-/- hTDP1 cells, no CPT, ATP luminescence, 48 h | Potency, µM (series often up to 46.2 µM), inactives show at the top dose activity change, negative = growth inhibition, hits mostly inhibitors | 15% of 420,000 active | AID 686978, 2013; further: on the % scale 0 is the no-effect control and ±100 the full control effect; nearly all actives have a fitted effect of over 55% in size
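Growth kinetics read by CellTiter-Glo luminescence after ≥48 hr at 37 °C. Cells: DT40 Tdp1-/- stably carrying human TDP1, 400 per well, compound exposure in the absence of CPT (DMSO vehicle).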
ATXN2 expr inh: Primary qHTS for Inhibitors of ATXN expression; Potency, µM (doses to about 57 µM), without a hit: at the highest dose activity change, negative = inhibition, actives largely listed as inhibitors; 0.72% of 360,000 active; HEK-293 ATXN2-luciferase reporter, luminescence, 24 h; further: on the % scale 0 is the no-effect control and ±100 the full control effect; nearly all actives have a fitted effect of over 55% in size
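ATXN2-luciferase reporter cells (luciferase flanked by upstream and downstream ATXN2 gene portions) were treated 24 h at 37 °C with compounds at up to 57 uM. SteadyGlo luminescence gave expression; GF-AFC fluorescence gave viability.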
* = called active by the depositor; i = inactive; ? = inconclusive; / = no result given; [ ] = another dose, or the depositor's remark. Rows were chosen to be rich in hits. Some 17% of all compounds tested hit in one or more screens of this group. The call rests on the fitted dose curve; in most records, active means well fitted curve in the direction sought with a large enough effect; inconclusive means small, poorly fitted or top-dose-only effect, or another doubt; inactive means no such curve, though single readings can be large; an effect the other way counts as inactive or inconclusive. Potency means the concentration at half of the fitted maximal effect.

SMILES	TDP1 cell CPT	HepG2 viability	S2 tox	TGFb inhibitor	DT40 TDP1 no CPT	ATXN2 expr inh
COc1ccc(OC)c(C(=O)N2CCc3c(cnc(C)c3CNS(=O)(=O)N(C)C)C2)c1	6%[9.04 µM]	/	i	/	-11%	/
COc1cc(/C=N/Nc2nn3cnnc3c3ccccc23)ccc1O	7.3µM*	-33%	i	1%	?	15%
CCOc1ccc(-c2nnc(-c3ccc(OC)cc3)o2)cc1	-20%	10%	i	-9%	-21%	20%
COc1cccc(-n2c(SCC(=O)Nc3cc(C)on3)nc3c([nH]c4ccccc43)c2=O)c1	?	-18%	?	-10%	?	7%
COc1ccc(N2C(=O)CN(Cc3ccc(OC)c(OC)c3)C2=S)cc1	-75%	-13%	i	4%	?	2%
Nc1ccn([C@@H]2CC[C@H](CO)O2)c(=O)n1	/	/	i	/	/	/
Cc1ccc(C(=O)c2c3ccc(C(F)(F)F)cc3[n+]([O-])n2CCCN)cc1	23µM*	-32%	?	-13%	23µM*	9%
COC(=O)Cc1c(C)c2ccc3c(c2oc1=O)CN(Cc1ccc(Cl)cc1)CO3	?	-31%	/	9%	?	-22%
Oc1c(Cl)cc(Cl)cc1CNc1nc2ccccc2[nH]1	1%	-17%	?	-11%	-4%	1%
Cc1ccc(CN(C)C(=O)c2ccccc2NC(=O)c2ccccc2)o1	?	3%	i	-17%	-9%	-4%
COc1ccc(C2(CNC(=O)C(=O)Nc3cccc(C(F)(F)F)c3)CCCC2)cc1OC	21µM*	-20%	i	-30%	18µM*	-7%
O=C(NCC(c1ccco1)N1CCCC1)c1sc2ccccc2c1Cl (stereo not given)	?	-33%	i	-14%	21µM*	/
COc1ccccc1NC(=O)Cn1c(=O)n(Cc2cccs2)c(=O)c2cccnc21	21µM*	-23%	i	-3%	-77%	-23%
COc1cc(NC(=O)CCN2CCN(C/C=C/c3ccccc3)CC2)cc(OC)c1	?	-16%	i	?	21µM*	/
COc1cc(SC)ccc1C(=O)Nc1cccc(S(=O)(=O)NC2=NCCCCC2)c1	21µM*	0%	?	?	?	-5%
O=C(Cn1c(=O)c2cccn2c2ccc(F)cc21)NCc1cccc(Cl)c1	-27%	-11%	/	0%	?	/
O=C(NCCN1CCOCC1)c1cnn2c(-c3ccccc3)cc(-c3ccccc3)nc12	?	-19%	i	-1%	23µM*	-15%
O=C(CSc1nc2ccccc2c(=O)n1-c1ccccc1Cl)NC1CCS(=O)(=O)C1 (stereo not given)	-24%	2%	i	4%	-5%	-12%
CC(C)c1c(C(=O)N(C)CC2CCCN(C)C2)cnn1-c1nccc(-c2cccs2)n1 (stereo not given)	?	/	i	/	-18%	/

Screening results: PubChem, National Center for Advancing Translational Sciences (NCATS)
